Where “and” joins values, the source holds several entries; their conditions need not be identical. Equal entries are not always repeated. The whole screen tested about 190,000 compounds, of which about 6,900 (3.6%) were called active. Cut-off read from the data, not from the text of the source: active = inhibition above about 50%; inactive = the rest. For the sample, actives were picked, then their nearest neighbours and some compounds at random. Where a structure was tested more than once in an assay, its records may differ in their call.
Each compound was assayed against Huntingtin (Homo sapiens) (UniProt P42858) (assay: mutant huntingtin-calmodulin interaction inhibitors – biochemical, AlphaScreen, primary screen (AID 1671202;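 note: 0% = both proteins with DMSO and 100% = one protein alone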)). Conditions: AlphaScreen His-mHTT/GST-CaM binding, luminescence; at 15 µM, stronger effect = higher value.
Sequence of Huntingtin (Homo sapiens) (P42858 whole entry, looked up, stated change not applied): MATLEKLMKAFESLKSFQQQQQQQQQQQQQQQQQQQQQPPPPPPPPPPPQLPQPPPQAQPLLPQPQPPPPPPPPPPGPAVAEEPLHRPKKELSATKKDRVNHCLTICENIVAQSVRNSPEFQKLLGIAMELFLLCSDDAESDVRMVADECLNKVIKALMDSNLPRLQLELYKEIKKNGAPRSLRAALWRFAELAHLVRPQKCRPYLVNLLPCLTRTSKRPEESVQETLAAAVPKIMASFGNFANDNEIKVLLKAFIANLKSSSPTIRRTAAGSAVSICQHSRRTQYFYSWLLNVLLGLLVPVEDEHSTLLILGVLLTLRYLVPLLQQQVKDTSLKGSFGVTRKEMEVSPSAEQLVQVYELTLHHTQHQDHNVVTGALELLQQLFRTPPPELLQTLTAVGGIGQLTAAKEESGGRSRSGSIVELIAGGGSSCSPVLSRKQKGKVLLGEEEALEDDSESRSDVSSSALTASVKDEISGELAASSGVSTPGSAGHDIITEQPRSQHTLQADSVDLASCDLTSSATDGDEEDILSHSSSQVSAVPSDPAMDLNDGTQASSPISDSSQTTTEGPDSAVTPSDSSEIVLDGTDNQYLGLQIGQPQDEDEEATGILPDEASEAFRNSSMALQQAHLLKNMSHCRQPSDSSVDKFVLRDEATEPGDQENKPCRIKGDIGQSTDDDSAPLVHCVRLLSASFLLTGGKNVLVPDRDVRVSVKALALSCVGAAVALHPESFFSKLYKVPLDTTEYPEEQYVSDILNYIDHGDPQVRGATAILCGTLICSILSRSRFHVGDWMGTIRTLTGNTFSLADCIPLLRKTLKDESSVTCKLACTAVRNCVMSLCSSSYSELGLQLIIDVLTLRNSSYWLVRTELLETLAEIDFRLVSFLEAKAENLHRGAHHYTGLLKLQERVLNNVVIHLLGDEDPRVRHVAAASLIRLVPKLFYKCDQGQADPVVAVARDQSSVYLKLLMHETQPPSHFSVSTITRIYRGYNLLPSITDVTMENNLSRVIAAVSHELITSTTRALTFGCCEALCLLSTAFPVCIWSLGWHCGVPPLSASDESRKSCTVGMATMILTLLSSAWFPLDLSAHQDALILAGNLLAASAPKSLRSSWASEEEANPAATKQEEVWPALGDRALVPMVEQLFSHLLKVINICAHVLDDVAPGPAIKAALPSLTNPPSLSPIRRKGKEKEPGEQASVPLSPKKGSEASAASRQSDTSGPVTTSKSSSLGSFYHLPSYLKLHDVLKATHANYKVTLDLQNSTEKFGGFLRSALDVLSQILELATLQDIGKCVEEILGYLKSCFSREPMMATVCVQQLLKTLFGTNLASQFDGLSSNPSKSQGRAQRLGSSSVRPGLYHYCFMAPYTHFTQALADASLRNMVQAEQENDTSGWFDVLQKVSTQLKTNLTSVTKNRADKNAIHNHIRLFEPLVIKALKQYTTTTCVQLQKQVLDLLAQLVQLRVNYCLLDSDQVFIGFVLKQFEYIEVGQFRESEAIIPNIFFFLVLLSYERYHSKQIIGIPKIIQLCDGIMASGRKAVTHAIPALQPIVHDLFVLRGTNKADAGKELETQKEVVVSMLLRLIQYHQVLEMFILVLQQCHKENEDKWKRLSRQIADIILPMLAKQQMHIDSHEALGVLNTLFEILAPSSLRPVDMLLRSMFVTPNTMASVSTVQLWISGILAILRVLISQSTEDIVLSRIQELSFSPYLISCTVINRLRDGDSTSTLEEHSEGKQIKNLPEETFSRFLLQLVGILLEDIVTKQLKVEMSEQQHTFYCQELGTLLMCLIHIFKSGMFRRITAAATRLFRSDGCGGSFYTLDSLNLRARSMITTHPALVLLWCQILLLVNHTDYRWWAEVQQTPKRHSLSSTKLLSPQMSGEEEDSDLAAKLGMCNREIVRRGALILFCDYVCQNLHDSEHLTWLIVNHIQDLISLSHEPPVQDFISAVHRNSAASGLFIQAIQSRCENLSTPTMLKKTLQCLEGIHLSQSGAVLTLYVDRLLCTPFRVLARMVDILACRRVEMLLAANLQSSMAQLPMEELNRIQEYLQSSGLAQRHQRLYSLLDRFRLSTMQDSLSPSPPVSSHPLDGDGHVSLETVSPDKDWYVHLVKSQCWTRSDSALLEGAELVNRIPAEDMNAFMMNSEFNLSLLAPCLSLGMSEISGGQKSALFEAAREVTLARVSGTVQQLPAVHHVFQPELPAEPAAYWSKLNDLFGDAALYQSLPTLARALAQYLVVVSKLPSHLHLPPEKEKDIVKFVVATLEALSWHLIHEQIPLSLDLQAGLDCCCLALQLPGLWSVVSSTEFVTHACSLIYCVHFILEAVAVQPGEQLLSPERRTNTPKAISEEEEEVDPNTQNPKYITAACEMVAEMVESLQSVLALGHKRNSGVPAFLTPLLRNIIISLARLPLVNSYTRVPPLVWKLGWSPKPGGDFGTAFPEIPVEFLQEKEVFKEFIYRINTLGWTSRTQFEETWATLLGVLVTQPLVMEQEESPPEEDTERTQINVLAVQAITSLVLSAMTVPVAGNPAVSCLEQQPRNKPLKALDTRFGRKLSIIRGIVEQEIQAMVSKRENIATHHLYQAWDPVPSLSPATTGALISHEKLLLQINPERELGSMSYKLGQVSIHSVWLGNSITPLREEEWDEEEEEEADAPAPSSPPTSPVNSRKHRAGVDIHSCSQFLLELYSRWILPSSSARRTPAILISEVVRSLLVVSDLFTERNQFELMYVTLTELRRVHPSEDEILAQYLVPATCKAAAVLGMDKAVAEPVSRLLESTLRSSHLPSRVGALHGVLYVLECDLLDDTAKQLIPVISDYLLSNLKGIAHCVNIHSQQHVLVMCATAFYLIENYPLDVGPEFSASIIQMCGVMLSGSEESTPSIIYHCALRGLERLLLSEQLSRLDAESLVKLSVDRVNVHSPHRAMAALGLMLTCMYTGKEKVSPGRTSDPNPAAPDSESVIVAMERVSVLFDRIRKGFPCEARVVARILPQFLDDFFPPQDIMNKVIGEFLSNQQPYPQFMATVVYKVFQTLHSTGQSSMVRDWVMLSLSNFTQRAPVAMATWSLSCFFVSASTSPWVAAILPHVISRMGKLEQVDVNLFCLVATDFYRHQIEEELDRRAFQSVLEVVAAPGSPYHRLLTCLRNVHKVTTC

SMILES | inhibition
Cc1ccc(C2NC(=O)c3c(sc4c3CCCC4)N2)c(O)c1 (centres undefined) | 78% (active)
Cc1ccc2c(c1)C(=O)NC1(CCN(C(=O)c3ccc(C(F)(F)F)cc3)CC1)N2C | 4.4% (inactive)
Cc1ccc(NC(=O)CSC2=NC(C)(C)N=C2c2ccccc2)c(C)c1 | -6.5% (inactive)
O=C(NCCc1ccccn1)C1CCN(c2nccn3nc(-c4ccc(F)cc4)cc23)CC1 | 15% (inactive)
COc1ccc(CN2CCc3nc(N4CCN(c5ncccn5)CC4)ncc3C2)cc1OC | 55.5% (active)
CCCCN(CC)C(=O)c1cc(Cl)ccc1OC | -8.5% (inactive)
COCCN=C1Nc2ccccc2NC12CCCN(C(=O)c1cccc(Cl)c1)C2 (centres undefined) | 65.7% (active)
O=C1CN(C(=O)c2ccccc2F)C(c2ccc(F)cc2)c2cc(F)ccc2N1 (centres undefined) | -4% (inactive)
Cc1cccc(C(=O)N2CCCN(C(=O)c3cccc(C)c3)CC2)c1 | -1.9% (inactive)
c1ccc(-c2n[nH]c(C3CCN(Cc4cccnc4)CC3)n2)cc1 | 9.4% (inactive)
CC(NC(=O)C1CCN(c2nccn3nc(-c4cccs4)cc23)CC1)c1ccccc1 (centres undefined) | 59.4% (active)
COc1ccc(-c2nc(COc3cc(C)ccc3F)no2)cc1 | -32.4% (inactive)
CCOC(=O)CC1(NC(=O)N2CCn3cccc3C2Cc2ccccc2)CCCCC1 (centres undefined) | 46.3% (inactive)
O=C(CSc1nccc(N2CCCCC2)n1)Nc1cc(C(F)(F)F)ccc1Cl | -12.5% (inactive)
O=C(NCCc1ccccc1)c1ccc(I)cc1 | -3% (inactive)
Cc1nc(-c2cccs2)c(CCC(=O)Nc2cccc3cccnc23)s1 | 8.1% (inactive)
Cc1oc(C2CCN(S(=O)(=O)c3ccc(F)cc3)CC2)nc1C(=O)N1CCOCC1 | -2.14% (inactive)
CN1CCCc2cc(C(CNC(=O)C(=O)NC3CCCCC3)N(C)C)ccc21 (centres undefined) | 5.1% (inactive)
COc1ccc(C2=NC3(CCCCC3)N(CC(=O)Nc3ccc4c(c3)OCO4)C2=O)cc1 | 3.31% (inactive)
CC(C)C(=O)N(C)CC(=O)N1N=C(c2ccc(F)cc2)CC1c1ccc(F)cc1 (centres undefined) | 29.5% (inactive)
Cc1ccc(S(=O)(=O)N2CCC(=O)N([C@H](COCc3ccccc3)Cc3ccccc3)CC2)cc1 | -1.2% (inactive) and -4% (inactive)
COc1cccc(CN2CCc3nc(N4CCN(c5ccc(F)cc5)CC4)ncc3C2)c1 | -4.69% (inactive)
COc1ccc(Cl)cc1C(=O)N1CCc2c(nc3cc[nH]n3c2=O)C1 | 9.45% (inactive)
COc1cc(Cl)c(NC(=O)C2CCCN(C(=O)c3cc(C)cc(C)c3)C2)c(OC)c1 (centres undefined) | 1.7% (inactive)

SMILES | inhibition
CC1CC(=O)Nc2c1c(NC(=O)c1ccc3c(c1)OCO3)nn2C (centres undefined) | -9.4% (inactive)
O=C(c1ccccc1)N1CCC(CCNS(=O)(=O)c2cccc3nsnc23)CC1 | 50.2% (active)
N#C/C(=C\C=C\c1ccccc1)c1nc2ccccc2[nH]1 | 75% (active) and 58% (active)
CC1(C)c2ccccc2N2CC(=O)NC21/C=C/c1cccc(Br)c1 (centres undefined) | 100% (active)
CC1CC(C)CN(CC(O)COc2ccc(C34CC5CC(CC(C5)C3)C4)cc2)C1 (centres undefined) | 65.1% (active)
CCOC(=O)c1c(NC(=O)c2ccc([N+](=O)[O-])s2)sc2c1CCCC2 | -0.8% (inactive)
Cn1nc(COc2ccc(F)cc2)c2c1CCN(C(=O)Nc1ccc(F)cc1)C2 | 80% (active)
CC1CCc2nn(CC(=O)Nc3ccccc3Cl)c(=O)cc2C1 (centres undefined) | 0.27% (inactive)
Cc1cc2[nH]c(C(=O)Nc3cc(F)c(F)c(F)c3)c(CN(C)C)c2s1 | 8.9% (inactive)
COc1cc(C=C2SC(=S)N(c3ccc(O)cc3)C2=O)ccc1O | 58.5% (active)
O=C1C=CC(=NOC(=O)/C=C/c2ccccc2)C=C1 | 100% (active)
O=c1[nH]c2ccc(S(=O)(=O)Nc3ccc(OC(F)(F)F)cc3)cc2o1 | 0% (inactive)
COc1ccccc1C1(CCNCc2ccc3c(c2)OCO3)CCOC(C)(C)C1 (centres undefined) | 3.46% (inactive)
O=C1OC(c2cccc(F)c2)=N/C1=C\c1ccc(Br)cc1 | -1% (inactive)
Cc1cc2c(cc1C)NC1(C[C@H]3CCC(=O)N4CC[C@@H](C1)[C@@H]34)C(=NC(C)(C)CC(C)(C)C)N2 (some centres undefined) | 96.4% (active)
CCOc1ccc(CN2C(=O)CCC2(C)C(=O)NC2CCCC(C)C2C)cc1 (centres undefined) | -9% (inactive)
O=S(=O)(Nc1ccc(F)cc1)c1cccnc1Nc1ccc(Cl)cc1 | -23.3% (inactive)
CC(=O)Nc1ccc(S(=O)(=O)N2CCN(c3ccc(-c4ccccn4)nn3)CC2)cc1 | 74.1% (active)
O=C(Cc1ccc(Cl)cc1)N1CCN(c2ccc(Cl)cc2[N+](=O)[O-])CC1 | 58.1% (active) and 44% (inactive)
O=C(c1ccc2nc3ccc(Cl)cc3c(=O)n2c1)N1CCN(c2cccc(Cl)c2)CC1 | 6% (inactive)
N#Cc1sc2nc(-c3cccs3)ccc2c1N | 5% (inactive) and -18.7% (inactive)
CC(C)n1c(COc2ccccc2)nc2ccccc21 | -16% (inactive)
Brc1ccc2c(c1)CCCN2 | 10% (inactive)
COc1ccc(C(=O)NC(C)c2ccccc2)cc1OC (centres undefined) | -4.5% (inactive)

SMILES | inhibition
CCNC(=O)c1cccc(N2CCNC(c3ccccc3)C2)n1 (centres undefined) | 2.6% (inactive)
C=CCn1c(SC(CCO)C(=O)N2CCCCC2)nc2sc3c(c2c1=O)CCCC3 (centres undefined) | 35.2% (inactive)
CCNC(=O)c1c(O)c2cccc3c2n(c1=O)CC3 | 0% (inactive)
CN(C(=O)Cc1c[nH]c2ccccc12)C1(C(=O)NC2CCCCC2)CCCCC1 | 6% (inactive)
Cc1noc(C)c1S(=O)(=O)N1CCC(CC(=O)N2CCN(C(=O)C3CC3)CC2)CC1 | 5.24% (inactive)
COc1ccc(C(=O)N2CCCCC2CCN2CCCC2)cn1 (centres undefined) | 6.78% (inactive)
COc1ccc(NC(=O)N2CC3CC(NS(=O)(=O)c4cccs4)C2C3)c(OC)c1 (centres undefined) | 9.02% (inactive)
COc1cccc(/C=C(\C#N)c2nc3ccc(C)cc3[nH]2)c1OC | 6.1% (inactive)
Cc1cccc(C(=O)N2CCc3c(c(-c4nc(Cc5ccccc5)no4)nn3C)C2)c1 | 7.62% (inactive)
CCC(NC(C)=O)c1cccc(Br)c1 (centres undefined) | -3.8% (inactive)
COc1ccc(CNC(=O)C2CC(=O)N(c3ccc(OCc4ccc(F)cc4)cc3)C2)cc1 (centres undefined) | -13.8% (inactive)
Cc1cccc(CSC2=NCCN2C(=O)Cc2ccc(F)cc2)c1 | -24% (inactive)
CC1CCCC(Nc2ccc(N3C(=O)CCCC3=O)cc2[N+](=O)[O-])C1C (centres undefined) | 48% (inactive)
Cc1nc(-c2nnc(NC(=O)c3ccnn3C)o2)cs1 | 50.2% (active)
O=C(N1CCCC1)C12CC3CC(C1)CC(c1ccccc1)(C3)C2 | 2.5% (inactive)
CC(=O)Nc1cccnc1-c1ccc(C(=O)NCc2ccccc2)cc1 | -2.7% (inactive)
Cc1ccc(CN2CCc3nc(N4CCCC4)ncc3C2)cc1 | 12.2% (inactive)
COc1ccc(C2CC(=O)Oc3ccc(C(C)(C)C)cc32)cc1 (centres undefined) | -22.8% (inactive)
CCC(Sc1nnnn1-c1ccccc1)C(=O)Nc1nnc(C(C)C)s1 (centres undefined) | 6.4% (inactive)
COc1ccc(C2CC(c3ccccc3)=NN2C(=O)c2ccc(Br)o2)cc1 (centres undefined) | -1% (inactive)
C=CCN(CC=C)S(=O)(=O)c1ccc(C(=O)Nc2nnc(-c3ccc(F)cc3)o2)cc1 | 6% (inactive)
Cc1cc(C)c(Cc2c(C)nc3c(C(=O)NC4CCCC4)cnn3c2C)c(C)c1 | -6% (inactive)
O=C(Nc1ccc2c(c1)OCO2)N1CCOc2ccccc21 | 7.08% (inactive)
Cc1ccc(OCCOCCN2CCOCC2)c([N+](=O)[O-])c1 | 2% (inactive)

SMILES | inhibition
Cc1ccc(-c2ccc(CN3C(C)C(=O)N(Cc4cn(CCC5OCCCO5)nn4)CCS3(=O)=O)cc2)cc1 (centres undefined) | -4% (inactive)
O=C(COc1ccc(Br)cc1)Nc1ccccc1C(F)(F)F | -57% (inactive)
CCNc1nc(NCC)n2c(SCC(=O)c3ccc(C(C)(C)C)cc3)nnc2n1 | -3% (inactive)
CCOc1ccc(CN2CCCC2c2c(C)noc2CC)cc1 (centres undefined) | -51.7% (inactive)
Cc1cc(C2CCCN2C(=O)c2ccn(C)n2)no1 (centres undefined) | -4.24% (inactive)
COc1cccc(C(=O)N(CC#N)CC#N)c1 | 4.4% (inactive)
CCn1cnnc1C1CCCCN1C(=O)c1cnccn1 (centres undefined) | 0.74% (inactive)
O=C1CC(c2ccccc2Cl)=Nc2ccccc2N1 | 5% (inactive)
Cc1cc(N2N=NC3C(=O)N(c4ccc(F)cc4)C(=O)C32)ccc1Br (centres undefined) | -11.3% (inactive)
CCOc1ccc(/C=C2\CS/C(=C\c3ccc(OCC)cc3)C2=O)cc1 | 28% (inactive)
O=C1CSC(c2cccc([N+](=O)[O-])c2)N1c1cc(Cl)ccc1O (centres undefined) | 8% (inactive)
O=C1CC[C@H](O)CCN1[C@H](CSc1ccc(Br)cc1)Cc1ccccc1 | 24.2% (inactive)
COc1ccc(CNC(=O)CN(c2ccc(I)cc2)S(C)(=O)=O)cc1 | -4.2% (inactive)
Cc1cccc2nnc(N3CCC(C(=O)Nc4ccc(Cl)cc4)CC3)n12 | 3.32% (inactive)
CC(=O)N(C)C1(C(=O)NC2CCCCC2)CCCCC1 | 4% (inactive)
O=C(CSc1nc2[nH]ncc2c(=O)n1-c1ccccc1)c1ccc(Cl)c(Cl)c1 | 48% (inactive)
Oc1ccc(Cl)cc1C1CC(c2ccccc2)=NC2(CCNCC2)N1 (centres undefined) | 7.96% (inactive)
CN1CCC(CCNC(=O)c2ccc3[nH]c4c(c3c2)CN(C(=O)C2CCC2)CC4)CC1 | 4.82% (inactive)
CCN(CC)c1ccc(Nc2nc(-c3sc(C)nc3C)cs2)cc1 | 96.7% (active)
O=C(CSc1nccn1-c1ccccc1)Nc1ccccc1C(F)(F)F | 18% (inactive)
Cc1nnc2cc(N3CCN(Cc4ccc(C(C)C)cc4)CC3)cnn12 | 63.7% (active)
CC(C)NC(=O)c1ccccc1NC(=O)c1ccc([N+](=O)[O-])cc1 | -2.9% (inactive)

Source: PubChem BioAssay AID1671202 (University of Kansas High Throughput Screening Laboratory, 2021)
